The source of these data is PubChem BioAssay (NCATS).

Assay [1] in a line: OV-KATE Cancer Cell Toxicity qHTS against the NCATS CANVASS Library (AID 1347345). Also: potency is read from the fitted curve at half-maximal effect. As to activity change, negative = cytotoxicity: % is scaled to controls: 0 for no effect and ±100 for the full control effect. A digest of the protocol:
(§1)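 Cells were seeded at 1000 per well, allowed 4 h at 37 degrees C/5% CO2, then pin-treated with an 11-point compound series. After 72 h, viability was read as CellTiter-Glo luminescence following 15min at room temperature.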
(Quantitative high-throughput screening tests each substance at several concentrations.)

Assay [2] can be described thus: HPAF-II 24hr Apoptosis Induction qHTS against the NCATS CANVASS Library (AID 1347356). Also: 0% is about no effect. A digest of the protocol: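 HPAF-II cells (500/well) exposed to compounds in 11-point series for 24 h at 37 degrees C; caspase-3/7 activity read by Caspase-Glo luminescence after 15 min at room temperature. Doxorubicin titration as control.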
The nature of assay [3]: qHTS for ATAD5 Agonist screened against the NCATS CANVASS Library (AID 1347367).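 Also: luciferase reporter driven by ATAD5 which rises upon DNA damage; 0% is about no effect.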 In outline: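 HEK293T cells stably carrying an ATAD5-controlled luciferase reporter (2000 cells/well) attached for 5 hr, then received compounds in an 11-point series for 16hr at 37C. Luminescence was read after a 30 min room-temperature reagent step.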
Assay [4] can be described thus: G06 Cancer Cell Toxicity qHTS against the NCATS CANVASS Library (AID 1347368). Also: nearly all actives have a fitted effect of over 60% in size. Also: potency is read from the fitted curve at half-maximal effect. As to activity change, negative = cytotoxic: series mostly up to about 46 µM; % is scaled to controls: 0 for no effect and ±100 for the full control effect. In outline:
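G06 dog glioma cells, 500 per well, exposed 72 hr at 37C, 5% CO2 to compounds in an 11-point series. Cytotoxicity read as ATP content by CellTiterGlo luminescence.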

Assay [5] is described as follows: qHTS assay for small molecule disruptors of mitochondrial membrane potential screened against the NCATS CANVASS Library (AID 1347389). Also: nearly all actives have a fitted effect of over 60% in size. Also: potency is read from the fitted curve at half-maximal effect. A digest of the protocol:
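HepG2 cells (2,000/well) plated overnight, then exposed to compounds in 11-point qHTS series for 1 h at 37C before 30 min Mito-MPS dye; depolarization read as fall in red aggregate (590 nm) to green monomer (535 nm) fluorescence.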

Assay [6] can be described thus: Panc-1005 Cancer Cell Toxicity qHTS against the NCATS CANVASS Library (AID 1347349). Also: nearly all actives have a fitted effect of over 60% in size. Also: potency is read from the fitted curve at half-maximal effect. As to activity change, negative = cytotoxicity: series mostly up to about 38 µM; % is scaled to controls: 0 for no effect and ±100 for the full control effect. In outline:
as §1

Assay [7] can be described thus: qHTS for activators of Nrf2/ARE signaling pathway screened against the NCATS CANVASS Library (AID 1347391). Also: nearly all actives have a fitted effect of over 60% in size. Also: potency is read from the fitted curve at half-maximal effect. As to activation: 0% is about no effect. A digest of the protocol:
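ARE-bla HepG2 beta-lactamase reporter cells exposed to compounds for 16 h at 37C; CCF4 substrate 2 h, fluorescence at ex 405 nm, em 460/530 nm. Viability by CellTiter-Glo luminescence.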

A short description of assay [8]: qHTS for Antimalaria activity screened against the NCATS CANVASS Library (AID 1347380).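 Also: Plasmodium falciparum strain Dd2 asexual parasites grown in red blood cells; series mostly up to about 29 µM; nearly all actives have a fitted effect of over 40% in size.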 A digest of the protocol:
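Red blood cells infected with P. falciparum Dd2 (2.5% hematocrit final, 0.3% parasitemia) were exposed to compounds in an 11-point qHTS series for 72 hr at 37C under 5% O2 and 5% CO2. Lysis buffer with SYBR Green was then added for 18 hr, and fluorescence was read at 485/535 nm.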

The target of assay [9] is Nuclear receptor subfamily 1 group I member 3 (Homo sapiens) (UniProt Q14994). Briefly: qHTS for Constitutive Androstane Receptor (CAR) Agonist screened against the NCATS CANVASS Library (AID 1347373).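 Also: every well also contained 1.5 µM PK11195 alongside the test compound; 0% is about no effect.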 In outline:
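HepG2 cells stably carrying hCAR and a CYP2B6-2.2kb luciferase reporter, treated 24hr at 37C with compounds plus 1.5uM PK11195; activation by ONE-Glo luminescence, viability by CellTiter-Fluor.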

Values without a mark were called inactive. Results filed as inconclusive are left out. The source made the active and inactive calls. Calls follow the shape of the dose curve; as a rule, active = well fitted curve in the direction sought with a large enough effect; inconclusive = small, poorly fitted or top-dose-only effect, or another doubt; inactive = no such curve, though single readings can be large; an effect the other way counts as inactive or inconclusive. Numbered stars: 1 amine (or outer) side, 2 acyl side, 3 side chain; on linkers, the order of the positions; unused ones are H or OH. Square brackets hold non-standard residues; d marks the D form. Peptide text beside a SMILES is read from it. ξ: configuration not given here. X4 = O=C(C1CC2(c3ccc(O)cc3)c3ccccc3NC2N1[*:1])[*:2]; ξW = NC(Cc1c[nH]c2ccccc12)C(=O)O; ξY = NC(Cc1ccc(O)cc1)C(=O)O

Chain of Nuclear receptor subfamily 1 group I member 3 (Homo sapiens) (Q14994 whole entry, looked up): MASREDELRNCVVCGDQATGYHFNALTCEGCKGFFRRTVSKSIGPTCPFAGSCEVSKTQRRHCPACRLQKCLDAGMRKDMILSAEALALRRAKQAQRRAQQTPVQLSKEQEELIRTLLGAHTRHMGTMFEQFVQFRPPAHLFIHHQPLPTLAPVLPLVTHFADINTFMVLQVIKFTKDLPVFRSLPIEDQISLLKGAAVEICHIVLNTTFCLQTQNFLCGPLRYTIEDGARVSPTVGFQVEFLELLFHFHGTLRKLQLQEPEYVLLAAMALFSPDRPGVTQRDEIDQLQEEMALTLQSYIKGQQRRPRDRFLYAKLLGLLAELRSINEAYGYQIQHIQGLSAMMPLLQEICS

On to `CC1(C)C=Cc2c(ccc3c2OC[C@@H](c2ccc(O)cc2O)C3)O1`, for which the Potency result in assay [1], in [3] and in [4] was “inactive” each time. For the same compound, the outcome in assay [2] was inactive. In addition, in assay [5], the Potency was 14.8 µM (active).

With `C=C1/C=C\C(CCC)=C\c2csc(n2)C(C)NC(=O)C[C@@]2(CC(=O)O)CCC(=C)[C@H](C1)S2` (some centres undefined), the Potency entry in assay [1], in assay [3] and in [4] was “inactive” each time.

`CN1CCc2cc3c(c4c2[C@H]1[C@@H](O)c1ccccc1-4)OCO3`: the Potency result in assay [1] is “inactive”. For the same compound, the Potency in assay [6] was 16.8 µM (active); in assay [5] it was 11.7 µM (active); in assay [7], 20.9 µM (active).

For the compound `CS/C=C/C(N)=O`, the Potency result in assay [1], in assay [4], in assay [8], in assay [5] and in [7] was “inactive” throughout. The compound was called inactive in [2].

Turning to `COc1ccc(/C=C2\COc3cc(O)ccc3C2=O)cc1`, the Potency result in assay [1] and in assay [4] was “inactive” throughout. In addition, the Potency in [5] is 20.9 µM (active); in [7] it was 8.31 µM (active).

Turning to `COC1C(O)C(OC(N)=O)C(Oc2ccc3c(O)c(NC(=O)c4ccc(O)c(CC=C(C)C)c4)c(=O)oc3c2C)OC1(C)C` (centres undefined), the Potency entry in [1], in assay [3], in assay [4] and in [7] was “inactive” in each case. The outcome in assay [2] and in [9] was inactive.

Take `CCC[C@@H](C)/C=C(\C)[C@H](O)[C@H](C)/C=C/CC[C@@H](O)[C@H](C)[C@H](O)[C@H](C)[C@H](O)[C@H](C)[C@H]1O[C@H]([C@H](C)C(=O)O)CC[C@@H]1C`: the Potency in assay [1] was 3.75 µM (active); in assay [5], 20.9 µM (active). In addition, the call in [2] was inactive. In addition, in assay [3], the Potency entry was “inactive”.

For the compound `C=C1C(=O)O[C@H]2[C@H]1CC/C(CO)=C\CC[C@@]1(C)O[C@@H]21`, the Potency in [1] is 18.8 µM (active); in assay [4], 11.8 µM (active). Besides, the Potency result in assay [3] and in assay [7] was “inactive” each time.

As for `CCCCCCC[C@@H](C/C=C/CCC(=O)NCCc1c[nH]c2ccccc12)OC`, the Potency result in [1], in [6], in assay [3], in assay [4] and in [7] was “inactive” each time. In assay [2], the compound was classed as inactive.

Regarding `C[C@@H]1C(=O)[C@]23CC[C@H]1C[C@]21O[C@H]2C(C)(C)C=CC(=O)[C@@]23COC1=O`, the Potency entry in [1], in [3] and in assay [4] was “inactive” each time. In [2], the result was inactive.

On to `OCc1ccc2ocnc2c1`, for which the Potency result in assay [1], in [3], in [4] and in assay [7] was “inactive” throughout. The call in [2] and in [9] was inactive.

Regarding `CC1C(=O)C23CCC1C[C@@]21O[C@H]2C(C)(C)C=CC(=O)[C@@]23COC1=O` (some centres undefined), the Potency result in assay [1], in [4] and in assay [7] was “inactive” in each case. Besides, the outcome in [9] was inactive.

With `C=C1C[C@@]23C=CC(=O)[C@@](C)(CCCC(C)C(=O)O)[C@@H]2C[C@@H]1CC3` (some centres undefined), the Potency entry in assay [1], in assay [3], in assay [8] and in assay [5] was “inactive” in each case. The result in assay [2] was inactive. Besides, in [7], the Potency was 16.6 µM (active).

On to `CC12C[C@]3(O)O[C@@H](O1)[C@]1(COC(=O)c4ccccc4)[C@@H]3CC21OC1OC(CO)C(O)C(O)C1O` (some centres undefined), for which the Potency entry in assay [1], in [6], in [5] and in [7] was “inactive” in each case. The compound was called inactive in [9].

For `CCCCCC[C@H](CCCCC[C@@H](O)C(N)=O)OC(=O)[C@@H]1CC=CN1C(=O)c1ccccc1O`, the Potency result in assay [1], in assay [6], in [3], in assay [5] and in assay [7] was “inactive” in each case.

Turning to `C[C@@]12C[C@@H](C[C@H]3C(=O)O[C@@H](c4ccoc4)[C@H](OC(=O)c4ccccc4)[C@@H]31)OC2=O`, the Potency entry in assay [1], in assay [3], in assay [4], in assay [8], in assay [5] and in assay [7] was “inactive” each time. The result in assay [9] was inactive.

On to `CC1(C)CCC[C@]2(C)[C@@H]1CC[C@@]13C[C@@H](CC[C@H]12)C(C)(O)C3` (some centres undefined), for which the Potency entry in assay [1], in assay [4] and in [7] was “inactive” each time. For the same compound, the result in assay [9] was inactive.

As to `C[C@]12CC[C@]3(C1)[C@H](CC2=O)CC(OC(=O)c1ccccc1)[C@H]1[C@@](CO)(C(=O)O)CCC[C@@]13C` (some centres undefined), the Potency entry in [1], in [3] and in [5] was “inactive” in each case. Also, the compound was called inactive in assay [2] and in [9]. Also, the Potency in assay [4] is 10.5 µM (active); in [7], 18.6 µM (active).

In the case of `CC(=O)O[C@H]1CC[C@@]2(C)C(CC[C@]3(C)C2CC=C2C4CC(C)(C)CC[C@]4(C)CC[C@]23C)C1(C)C` (some centres undefined), the Potency entry in [1], in assay [3], in assay [4] and in assay [7] was “inactive” each time.

As for `CC[C@H](C)[C@H](NC(=O)C(Cc1ccc(O)cc1)NC(=O)C(Cc1c[nH]c2ccccc12)NC(=O)[C@H](C)N)C(=O)N1C(C(=O)NC(Cc2ccc(O)cc2)C(=O)O)CC2(c3ccc(O)cc3)c3ccccc3NC12` (some centres undefined) (H-A[ξW][ξY]I[X4][ξY]-OH), the Potency result in assay [1], in [4], in assay [5] and in assay [7] was “inactive” in each case. Further, the compound was classed as inactive in assay [2] and in assay [9].

As for `COc1ccc([C@@H]2c3cc(OC)c(OC)cc3C(=O)[C@H](C)C2C)cc1OC` (some centres undefined), the activity change, negative = cytotoxicity in assay [1] is -0.626% [at 7.64 µM]. In assay [2], the caspase activation is 1.81% [at 9.19 µM]. Moreover, the activity change, negative = cytotoxic in [4] was 9.12% [at 9.19 µM]. Also, the activation in assay [9] is 1.07% [at 9.19 µM]; in assay [7], 4.51% [at 9.19 µM].

Take `CNc1ccc(Cl)cc1C(=O)OC[C@]1(C)[C@H]2CC[C@]3(C)[C@@H](C[C@@H](OC)[C@H](C)[C@H]3C3=C(O)C(=O)OC3O)[C@]2(C)CC[C@H]1O` (some centres undefined): the Potency result in [1] and in assay [7] was “inactive” throughout. In addition, the call in assay [9] was inactive.

In the case of `O=C1CC(c2cc(O)cc(O)c2)Oc2cc(O)ccc21` (centres undefined), the Potency entry in assay [1], in assay [6], in [3] and in [8] was “inactive” throughout. For the same compound, in assay [9], the compound was classed as inactive. Besides, the Potency in assay [5] is 7.41 µM (active).
